Laboratory results as given in PubChem BioAssay AID382 (SGCOxCompounds, 2006).
Active and inactive are the calls of the source. No rule for the calls is given here.

Each compound was assayed against Dual specificity protein kinase CLK1 (Homo sapiens) (UniProt P49759) (assay: ligand-induced CLK1 melting temperature shift – biophysical, recombinant human kinase, DSF (AID 382)). Details: Recombinant CLK1, thermal shift (DSF), at 10 µM, protein 1.7 µM, buffer 10 mM HEPES, pH 7.5, NaCl 150 mM, with 50 µM L-Arg/L-Glu (1:1), hits give high values.
Dual specificity protein kinase CLK1 (Homo sapiens), sequence (P49759 whole entry, looked up): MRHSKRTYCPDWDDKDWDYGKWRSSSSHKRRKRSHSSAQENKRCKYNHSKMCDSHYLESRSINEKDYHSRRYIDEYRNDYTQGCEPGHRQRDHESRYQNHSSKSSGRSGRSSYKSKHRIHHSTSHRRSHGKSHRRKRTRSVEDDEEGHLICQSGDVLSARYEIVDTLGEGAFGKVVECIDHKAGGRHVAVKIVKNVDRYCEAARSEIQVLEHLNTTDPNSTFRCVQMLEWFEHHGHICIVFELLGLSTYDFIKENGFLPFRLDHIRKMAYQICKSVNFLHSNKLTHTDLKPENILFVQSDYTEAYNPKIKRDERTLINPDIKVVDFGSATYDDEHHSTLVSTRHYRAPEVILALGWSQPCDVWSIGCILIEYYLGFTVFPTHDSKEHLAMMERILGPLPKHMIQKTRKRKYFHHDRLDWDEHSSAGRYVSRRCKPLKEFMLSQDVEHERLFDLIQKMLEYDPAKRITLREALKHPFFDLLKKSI

Row | Compound | Tm shift
1 | COc1ccc(Nc2nc(N)c(C(=O)c3ccc(Cl)cc3)s2)cc1 | 4.4 Celsius (active)
2 | Nc1nc(Nc2cccc(Cl)c2)sc1C(=O)c1ccc(F)cc1 | 4 Celsius (active)
3 | Nc1nc(Nc2ccc(F)cc2)sc1C(=O)c1ccccc1 | 3.3 Celsius (active)

Same assay, conditions: Recombinant CLK1, thermal shift (DSF), at 10 µM, protein 2 µM, buffer 10 mM HEPES, NaCl 150 mM, hits give high values

Row | Compound | Tm shift
4 | O=c1cc(-c2ccccc2)oc2cc(O)cc(O)c12 | 5.03 Celsius (active)
5 | COc1cc2ncnc(Nc3cccc(O)c3)c2cc1OC | 4.15 Celsius (active)
6 | COc1cc(/C=C/C(=O)CC(=O)/C=C/c2ccc(O)c(OC)c2)ccc1O | 9.16 Celsius (active)
7 | O=c1c(O)c(-c2cc(O)c(O)c(O)c2)oc2cc(O)cc(O)c12 | 6.89 Celsius (active)
8 | O=c1c(O)c(-c2ccc(O)cc2)oc2cc(O)cc(O)c12 | 5.97 Celsius (active)
9 | O=c1c(O)c(-c2ccc(O)c(O)c2)oc2cc(O)ccc12 | 7.11 Celsius (active)
10 | O=Nc1c(-c2c(O)[nH]c3ccc(I)cc23)[nH]c2ccccc12 | 5.14 Celsius (active)
11 | O=c1cc(-c2ccc(O)c(O)c2)oc2cc(O)cc(O)c12 | 5.77 Celsius (active)
12 | Brc1c(Br)c(Br)c2n[nH]nc2c1Br | 3.97 Celsius (active)
